# Hits are enriched below; roughly 2.7% of the tested compounds scored in any of these assays.
# ERG Ets-DNA blk – ERG Ets/DNA interaction inhibition | P11308 | fluorescence polarization, His-ERG Ets domain / labelled DNA | Potency, µM (titrated, usually from 76.9 µM), inactives show at the top dose FP activity, negative = inhibition, usual class: inhibitors | actives 0.028% (n = 370,000) | AID 624246; active = well fitted inhibition curve with a large enough effect in the polarisation, with a control signal flat; inconclusive = small, poorly fitted or top-dose-only effect, or effect the other way, or a change in a side signal; inactive = no such curve, though single readings can be large or run the other way; the % refers to the polarisation;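 note: polarization taken with two DNA probes labelled with fluorescein and Texas red; potency is the fitted concentration of half-maximal effect; % of control where 0% means no effect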
#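 His-tagged ERG Ets domain (1 uM in the protein solution; 300mM KCl, 50mM Tris-HCl, 1mM EDTA, 1mM DTT, pH 7.5) received compound, then a probe mix of 5 nM fluorescein-DNA and 100nM Texas-615-DNA. Fluorescence polarization was read for both dyes.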
# LDHA block – inhibitors of human lactate dehydrogenase A; actives 0.15% (n = 480,000); AID 1347041; purified LDHA, NADH/diaphorase-resazurin fluorescence; stronger effect = lower value; activity change, % (values are at about 110 or 230 µM); P00338; in the data active = activity change below about -30%; inconclusive = mostly about -25% to -30%;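 note: plate controls were DMSO wells for no effect and wells without enzyme for full effect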
#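 Human LDH5 (2 nM) was incubated with 0.06 mM NADH and 0.2 mM pyruvate for 5 min at room temperature in Tris pH 7.4. Remaining NADH was coupled through diaphorase/resazurin, and resorufin fluorescence was read at 0 and 20 min.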
# A549 tox – counter-screen for Nrf2 inhibitors: cytotoxicity in A549 cells; A549 ARE-Fluc cells, CellTiter-Fluor viability, 18-24 h; actives 0.16% (n = 390,000); Potency, µM (series often up to 46 µM), for inactives: at the top dose activity change, negative = cytotoxicity, hits mostly inhibitors; note: potency is the fitted concentration of half-maximal effect; % is set by controls: 0 for no effect and ±100 for the full control effect
#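 Cytotoxicity counterscreen: CellTiter-Fluor fluorescence was measured in A549 ARE_Fluc cells after 18-24 h of compound exposure in a concentration series. The subsequent BugLite luminescent read reports ARE-luciferase activity.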
# 12-LOX inh – blocks human arachidonate 12S-lipoxygenase; actives 1.1% (n = 580,000); Potency, µM (titrated, usually from 108 µM), inactives show top-dose activity change, negative = inhibition, hits mostly inhibitors; purified 12hLO, xylenol orange hydroperoxide absorbance; P18054; note: potency is the fitted concentration of half-maximal effect; % is set by controls: 0 for no effect and ±100 for the full control effect
# Target sequence (P18054 whole entry, looked up): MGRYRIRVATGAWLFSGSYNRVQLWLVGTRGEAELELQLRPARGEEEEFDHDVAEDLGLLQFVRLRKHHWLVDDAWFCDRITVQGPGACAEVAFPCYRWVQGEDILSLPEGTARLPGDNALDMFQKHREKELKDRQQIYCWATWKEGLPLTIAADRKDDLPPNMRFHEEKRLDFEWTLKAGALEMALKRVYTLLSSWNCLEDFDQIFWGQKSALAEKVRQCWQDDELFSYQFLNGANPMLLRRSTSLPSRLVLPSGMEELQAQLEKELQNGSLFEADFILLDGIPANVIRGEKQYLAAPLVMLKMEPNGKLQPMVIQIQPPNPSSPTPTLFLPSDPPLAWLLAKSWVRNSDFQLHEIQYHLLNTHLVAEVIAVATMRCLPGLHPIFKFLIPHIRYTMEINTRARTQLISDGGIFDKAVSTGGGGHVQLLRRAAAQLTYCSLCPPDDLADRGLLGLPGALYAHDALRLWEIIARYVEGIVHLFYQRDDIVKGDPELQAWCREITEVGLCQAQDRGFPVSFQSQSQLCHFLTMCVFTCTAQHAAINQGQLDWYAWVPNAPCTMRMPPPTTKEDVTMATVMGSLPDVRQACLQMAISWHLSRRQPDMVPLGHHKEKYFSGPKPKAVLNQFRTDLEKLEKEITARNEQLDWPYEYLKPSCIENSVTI
#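 Purified human 12hLO at 150 nM in 25 mM Hepes, 0.01% Triton X-100, pH 7.0, preincubated 15 min at room temperature with compound. Reaction started with 40 uM arachidonic acid, 30 min at room temperature. Hydroperoxide measured by Fe-xylenol orange, 573/405 nm absorbance ratio.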
# Nrf2 inh – blocks Nrf2 signaling | Potency, µM (series often up to 46 µM), for the others: at the highest dose activity change, negative = inhibition, most hits filed as inhibitors | AID 504444 | A549 ARE-Fluc reporter, luciferase luminescence, 18-24 h | actives 2.1% (n = 360,000); note: potency is the fitted concentration of half-maximal effect; % is set by controls: 0 for no effect and ±100 for the full control effect; nearly all actives have a fitted effect of over 60% in size
#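 A549 ARE_Fluc cells, 5000/well, 5% FBS OPTI-MEM; compounds in dose-response, 18-24 h at 37 °C/5% CO2; CellTiter-Fluor viability read (Ex 405/Em 525), then BugLite luciferase luminescence = Nrf2 activity.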
# Nrf2 activator – Nrf2 pathway activation. actives 0.31% (n = 410,000). Potency, µM (doses to about 46.1 µM), for inactives: top-dose activation, usual class: activators. AREc32 ARE-luciferase reporter (MCF7-derived line), luminescence, 24 h; note: potency is the fitted concentration of half-maximal effect; % of control where 0% means no effect; nearly all actives have a fitted effect of over 65% in size
#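 Reporter line AREc32 (ARE-Fluc), seeded overnight in OPTI-MEM with 5% FBS; compound pin-transferred, 24 hr at 37 deg C, 5% CO2; luminescent read-out.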
# * marks the source's active call; other numbers are inactive results; ? = inconclusive; . = no result shown; [ ] = dose if it differs, or a comment. Unless noted, calls come from the whole dose curve; as a rule, active = well fitted curve in the direction sought with a large enough effect; inconclusive = small, poorly fitted or top-dose-only effect, or another doubt; inactive = no such curve, though single readings can be large; an effect the other way counts as inactive or inconclusive.
SMILES,ERG Ets-DNA blk,LDHA block,A549 tox,12-LOX inh,Nrf2 inh,Nrf2 activator
O=C(Nc1ccccc1)C1=C[C@@H](c2ccc(Br)cc2)C[C@@H](OCc2ccc(CO)cc2)O1,0%,0,-11%,?,18µM*,7%
O=C(CNc1ccccc1)N/N=C/c1ccc([N+](=O)[O-])o1,5%,0,?,-3%,18µM*,4%
CCc1ccc(/C=C/c2c([N+](=O)[O-])c(=O)n(C)c(=O)n2C)cc1,17%,-4,?,-20%,13µM*,?
O=C(Nc1ccccc1Cl)c1cc(=O)c2cc(Cl)ccc2o1,.,0,.,-1%,.,.
Cc1ccc(NC(=O)CN2C(=O)N/C(=C\c3cccn3-c3ccc(-c4nn[nH]n4)cc3)C2=O)cc1,.,-15,.,.,.,.
CCOc1cc(Br)cc(C(c2c(C(=O)O)[nH]c3ccccc23)c2c(C(=O)O)[nH]c3ccccc23)c1O,10%,-1,-4%,5.6µM*,-18%,0%
CC(C)(C)n1nnnc1C(C1CC1)N1C(=O)C(=O)c2ccccc21 (stereo not drawn),.,.,.,10%,.,.
S=C(Nc1ccccn1)NC1CCCC1,7%,-1,1%,45µM*,-11%,0%
COCCCNC(=O)CC1C[C@H](C(=O)N2CCCCC2)[C@@]2(CCc3ccccc3)c3[nH]c4ccc(OC)cc4c3CCN2C1=O (stereo partly drawn),3%,-3,-10%,-2%,-20%,0%
Cc1nc2cc(NS(=O)(=O)c3cccc(Cl)c3)ccc2o1,.,7,.,?,.,.
OC[C@@H]1O[C@H](CNCc2ccc(F)cc2)[C@H](N2CCOCC2)[C@@H]1O,.,.,.,28µM*,.,.
S=C(NCCc1ccc(Cl)cc1)Nc1ccc(Nc2ccccc2)cc1,.,1,.,28µM*,.,.
COc1ccc(NC(=O)CSC2=Nc3ccccc3C3=NC(C(C)C)C(=O)N23)cc1OC (stereo not drawn),.,10,.,32%,.,.
CCOC(=O)C1Nc2c(F)cc(C)cc2C2c3ccccc3CC12 (stereo not drawn),7%,0,13%,239%,-14%,11µM*
CC(C)(C)c1ccc(-c2nc(SCC(=O)Nc3ccc(Cl)cc3)[nH]c(=O)c2C#N)cc1,-1%,-31*,-5%,?,15%,-1%
S=C(Nc1ccccn1)NC1CCCCC1,11%,-5,-13%,22µM*,-6%,2%
CCNC(=O)CN1CCN(Cc2coc(-c3ccccc3)n2)CC1,.,11,.,36%,.,.
COc1ccccc1NC(=O)c1ncoc1-c1ccco1,-3%,1,11%,0%,.,?
Cc1ccc(S(=O)(=O)/N=C2/C=C(C3C(=O)CC(C)(C)CC3=O)C(=O)c3ccccc32)cc1,4%,34,7%,45µM*,20%,-2%
O=C(CSc1nc2ccc([N+](=O)[O-])cc2[nH]1)NC1CCCCCC1,-12%,-4,?,-29%,13µM*,2%
Oc1[nH]c(N=C2N=c3ccccc3=N2)c2ccccc12,-1%,-4,?,31%,?,5.6µM*
Cc1cccc(C)c1-n1nnnc1C(C1CC1)N1CCN(C/C=C/c2ccccc2)CC1 (stereo not drawn),.,-9,.,-25%,.,6%
CC(=O)Oc1cc(C)c(OC(C)=O)c2ccccc12,.,.,.,-3%,.,.
COc1ccc(/C=C(/CC(=O)O)c2nc3ccccc3s2)cc1,.,2,.,2.2µM*,.,.
CCOc1cccc(C2C(C(=O)c3ccc(C)o3)=C(O)C(=O)N2Cc2ccncc2)c1 (stereo not drawn),-1%,2,-18%,?,-7%,0%
SMILES,ERG Ets-DNA blk,LDHA block,A549 tox,12-LOX inh,Nrf2 inh,Nrf2 activator
COC(=O)c1ccc2c(c1)C(C)(C)C(/C=C/c1ccc(O)cc1)=[N+]2C,?,7,?,5.6µM*,.,?
C=CCC[C@H](Cc1ccc(F)cc1)C(=O)OC[C@@H](Cc1c[nH]c2ccccc12)NC(=O)[C@H](CC=C)CC(=O)NCCO,-17%,1,-12%,?,-24%,0%
S=C(Nc1ccccc1)Nc1ccccn1,.,-5,.,?,.,10%
CC(SC1CCCC1)C(=O)Nc1cccc(C#N)c1 (stereo not drawn),.,-2,.,-2%,.,.
S=c1nc(-c2sccc2OCc2ccc(Cl)cc2Cl)[nH][nH]1,-2%,2,-4%,28µM*,-29%,3%
CC(C)(C)NC(=O)c1ccc2c(c1)C1C3CCC(C3)C1C(c1ccccc1)N2 (stereo not drawn),-7%,-6,12%,-3%,-3%,0%
O=C(/C=C/c1ccco1)c1ccccc1,.,7,.,16µM*,.,.
COc1ccc(C(C#N)=C2C=C(Cl)C(=NO)C=C2Cl)cc1,.,2,.,?,.,11µM*
O=C(O)C(Cc1ccccc1)N1C(=O)/C(=C/c2cccs2)SC1=S (stereo not drawn),16%,-4,-29%,?,-2%,5%
CCOC(=O)N1CCC(NC(=O)c2ccc3c(c2)N=C(C)c2ccccc2S3)CC1,-3%,-3,-5%,-2%,21µM*,2%
CN(C)C(=O)CSc1nnc(Cc2ccccc2)n1Cc1ccco1,1%,3,-7%,28%,-18%,0%
COc1ccc(Oc2coc3cc(OC(C)C(=O)OC(C)C)ccc3c2=O)cc1 (stereo not drawn),.,-1,.,6%,.,.
NNc1ncnc2ccc([N+](=O)[O-])cc12,.,7,.,?,.,.
COc1ccc(-c2cc(C(=O)Nc3ccccc3N3CCOCC3)c3ccccc3n2)cc1OC,3%,-2,-17%,-17%,15µM*,4%
O=CC1=C(c2ccccc2)SC(c2ccccc2)C(Cc2ccccc2)=C1 (stereo not drawn),.,1,.,-30%,.,.
Cc1cccc(N2CCN(C(=O)C3CCN(S(=O)(=O)c4cn(C)c(C)n4)CC3)CC2)c1C,.,-5,.,?,.,.
Cc1ccc(C(=O)COC(=O)c2cccc(Oc3ccc(C#N)c(C#N)c3)c2)cc1,.,20,.,?,.,.
NC(=O)c1cc([N+](=O)[O-])ccc1NCc1ccc(N)cc1,11%,0,?,-22%,9.2µM*,-2%
Cc1ccc2sc(N(CCCN(C)C)C(=O)c3ccc(S(=O)(=O)N(C)C)cc3)nc2c1C,-5%,-2,-3%,-13%,12%,4%
Brc1cc(Cc2nnc(-c3ccccc3)o2)c(Br)s1,1%,-3,-4%,72%,?,8.9µM*
COc1ccc(-c2nc(NC(=O)c3cc(C(C)(C)C)nn3C)sc2C)cc1,-5%,-3,?,.,18µM*,0%
